An excerpt weighted towards active compounds, which were near 2.1% of everything screened.
Calb FLC – C. albicans growth modulation with fluconazole; C. albicans CaCi-2 (fluconazole-resistant clinical isolate) + fluconazole, Alamar Blue growth, 48 h; growth inhibition, % (concentration not given with the values); 300,000 compounds, 0.57% hits; AID 1979;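 active = growth inhibition above about 58% in most replicates, limit read from the data, passing the limit was not always enough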;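 also: all wells also contain fluconazole at 8 µg/ml as a sub-toxic cotreatment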
Rin1-Abl PPI inh – human Rin1-Abl interaction inhibition | inhibition, % at 7.35 µM | 360,000 compounds, 0.4% hits | P00519+Q13671 | TR-FRET Rin1/Abl binding, biochemical; in the data active = inhibition above about 5%, passing the limit was not always enough
CTSL1 counter – counter-screen for PFM18AAP inhibitors: inhibitors of F. hepatica cathepsin L1; recombinant F. hepatica cathepsin L1, Z-Leu-Arg-MCA fluorescence; inhibition, % at 5.96 µM; 300,000 compounds, 0.49% hits; AID 1906;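 active = inhibition above the mean of all tested compounds plus 3 SD, set per screening campaign, cut at about 17% in these data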
PfM18AAP inh – PfM18AAP enzyme inhibition; recombinant PfM18AAP, H-Glu-NHMec fluorogenic cleavage; inhibition, % at 7.35 µM; 290,000 compounds, 1.2% hits; AID 1822;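 active = inhibition above the campaign mean inhibition over all tested compounds plus 3 SD, cut at about 28% in these data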
Rin1 Abl conf – confirmation of inhibitors of human Rin1-Abl interaction; shares compounds with Rin1-Abl PPI inh; AID 602124; inhibition, % at 7.35 µM; TR-FRET Rin1-Abl binding, purified proteins; 1,300 compounds, 49% hits
GFP quencher – GFP fluorescence interference artifact. inhibition, % at 6.75 µM. shares compounds with Rin1-Abl PPI inh. inhibitors/quenchers counterscreen. 1,300 compounds, 8.5% hits;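 also: ABL1-eGFP fusion protein alone without its partner RIN1-SBP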
GFP quench dose – quenches GFP in dose response, Rin1-Abl counter-screen. shares compounds with Rin1-Abl PPI inh. GFP fluorescence interference/quenching counterscreen. IC50, µM. 230 tested, under 10 active; call rule not given here;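 also: ABL1-eGFP fusion protein alone without its RIN1 binding partner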
Of the large screens only hits and unclear results are named; the others gave an inactive call (follow-up assays come after a bar, where shown). Rule as the data show it, unless noted: active = inhibition above about 6.5%; inactive = the rest.

COc1ccc(NC(=O)c2cn(CCC#N)nc2-c2cccc([N+](=O)[O-])c2)cc1	none
CCCC(C)C(=O)NC1CCSC1=O (stereo not given)	Rin1-Abl PPI inh 4.9 | Rin1 Abl conf inactive | GFP quencher inactive
Clc1ccc2c(c1)C(OC1CN3CCC1CC3)c1ccccc1CS2 (stereo not given)	Rin1-Abl PPI inh 9.7 | Rin1 Abl conf inactive | GFP quencher inactive
CSCCC(c1nnnn1C1CCCC1)N1CCC(n2c(=O)[nH]c3ccccc32)CC1 (stereo not given)	Rin1-Abl PPI inh 19 (no result: Calb FLC, CTSL1 counter, PfM18AAP inh) | Rin1 Abl conf 20 | GFP quencher inactive | GFP quench dose inactive
N#CC1c2ccccc2-n2nncc2CN1S(=O)(=O)c1ccccc1 (stereo not given)	Rin1-Abl PPI inh 10 (no result: Calb FLC, CTSL1 counter, PfM18AAP inh) | Rin1 Abl conf inactive | GFP quencher inactive
C=C(C=O)C[C@@H]1C[C@H](O)C2OC3C[C@]4(C)OC5/C=C\CC6OC7C(CC=CCC6OC5CCCC4OC3CC2O1)OC1CC2OC3CC(=O)OC3C[C@@H](C)C[C@@]2(C)OC1C[C@@H]7C (stereo not given in full)	none (no result: Rin1-Abl PPI inh, CTSL1 counter, PfM18AAP inh)
CC(C)(C)n1nnnc1C(CCc1ccccc1)N1CCC(n2c(=O)[nH]c3ccccc32)CC1 (stereo not given)	Rin1-Abl PPI inh 17 (no result: Calb FLC, CTSL1 counter, PfM18AAP inh) | Rin1 Abl conf 11 | GFP quencher inactive
COc1cccc2c1O[C@H]1C(=O)CC[C@H]3CN(C)CCC231 (stereo not given in full)	none (no result: PfM18AAP inh)
COC(=O)C1=C(c2cccc(OCc3ccccc3)c2)C[C@@H]2CC[C@H]1N2C(=O)NCc1ccc(Cl)cc1	none (no result: Calb FLC, CTSL1 counter, PfM18AAP inh)
CC/C(CC(c1ccccc1)c1c(O)c2ccccc2oc1=O)=N\NC(N)=S (stereo not given)	Rin1-Abl PPI inh 5.9 | Rin1 Abl conf inactive | GFP quencher inactive
Cc1cccc(C)c1-n1nnnc1C(C1CC1)N1CCC(n2c(=O)[nH]c3ccccc32)CC1 (stereo not given)	none (no result: Calb FLC, CTSL1 counter, PfM18AAP inh)
COc1ccc(-c2nc3ccccc3c(=O)n2-c2ccc(OC)cc2)cc1	none
C=Cc1cc(OC)c2c(c1)c(=O)oc1c2cc(OC)c2c(O)ccc(C3OC(C)C(O)C(C)(O)C3O)c21 (stereo not given)	Rin1-Abl PPI inh 22 (no result: Calb FLC, CTSL1 counter, PfM18AAP inh) | Rin1 Abl conf inactive | GFP quencher inactive
CC(=O)N1CN2CN(C1)CN(C(C)=O)C2	none
COc1ccc(CN2CCN(C(=O)COc3ccc4ccccc4c3)CC2)c(OC)c1	none
CCCCC1C(=O)NC(=S)NC1=O	none (no result: Rin1-Abl PPI inh)

High-throughput results from PubChem BioAssay.
